Reference: PubChem BioAssay
Activity calls are given as the source filed them. The rule behind the calls is not given here. Where a SMILES comes first, the peptide text is derived from it. [ ]: non-standard residue; d: D form. The star is where a group is joined. ξ: configuration not given here. Piv = CC(C)(C)C(=O)*; ξNva = CCCC(N)C(=O)O

Biological target: Pantothenate synthetase (Mycobacterium tuberculosis (strain ATCC 25618 / H37Rv)) (UniProt P9WIL5)
Assay: Coupled enzyme confirmation of inhibitors against recombinant Mtb PanC (AID 375);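 note: 0% = full reaction with vehicle and 100% = no enzyme background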
Conditions: coupled enzyme assay; at 10 µM, hits give high values

Pantothenate synthetase (Mycobacterium tuberculosis (strain ATCC 25618 / H37Rv)), sequence (P9WIL5 whole entry, looked up): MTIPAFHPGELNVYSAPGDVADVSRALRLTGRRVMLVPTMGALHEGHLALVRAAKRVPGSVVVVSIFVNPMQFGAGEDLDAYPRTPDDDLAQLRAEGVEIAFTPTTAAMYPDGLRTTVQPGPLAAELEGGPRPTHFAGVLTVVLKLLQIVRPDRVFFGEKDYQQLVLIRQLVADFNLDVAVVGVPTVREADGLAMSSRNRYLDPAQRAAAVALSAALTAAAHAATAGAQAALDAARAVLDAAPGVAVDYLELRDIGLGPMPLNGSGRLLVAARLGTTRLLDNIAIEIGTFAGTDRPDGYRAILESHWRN

SMILES | inhibition
COc1ccc(OCCC(=O)NCc2ccccc2)cc1 | 0% (inactive)
O=C(Cn1nnc(-c2ccncc2)n1)Nc1ccc2c(c1)CCC2 | 0% (inactive)
COc1ccccc1NC(=O)C1(C)Cc2ccccc2C(=O)O1 (stereo not given) | 0% (inactive)
CC(C)(C)c1cc(NS(=O)(=O)c2ccc3c(c2)OCCO3)on1 | 0% (inactive)
COC(=O)c1cc(NC(=O)C2COc3ccccc3O2)cc(C(=O)OC)c1 (stereo not given) | 0% (inactive)
CC1CCCCC1NC(=O)Cn1ncc2ccccc21 (stereo not given) | 0% (inactive)
CCOc1ccc(Cn2nnc(C(=O)NCc3ccc(OC)cc3)c2N)cc1 | 2% (inactive)
CCOc1ccc(-c2nc(C#N)c(N3CCCCCC3)o2)cc1 | 4% (inactive)
N#CCCN(C(=O)Nc1ccc(Cl)cc1)c1ccccc1 | 1% (inactive)
Cc1cccc(C)c1NC(=O)CC(NCc1ccco1)C(=O)O (stereo not given) | 0% (inactive)
CC(NS(=O)(=O)c1ccc(OCC(=O)N2CCOCC2)c(Cl)c1)c1ccccc1 (stereo not given) | 1% (inactive)
CCOc1nc(-c2ccncc2)nc2ccccc12 | 0% (inactive)
CCn1nc(C)c(NC(=O)c2cc(Br)ccc2Cl)c1C | 15% (inactive)
COc1cccc(C(=O)NCc2nnc(SCC(=O)Nc3nccs3)n2-c2ccccc2)c1 | 2% (inactive)
CCOC(=O)C1/C(=N\O)CC(C)(O)C(C(=O)OCC)C1c1ccc(N(C)C)cc1 (stereo not given) | 0% (inactive)
COc1ccc(C)cc1NC(=O)C1CCN(S(=O)(=O)c2cccc3cccnc23)CC1 | 19% (inactive)
Cc1nc2scc(-c3ccco3)c2c(=O)n1/N=C/N(C)C | 0% (inactive)
CCOC(=O)N1CCN(CC(=O)Nc2cc(C)nn2-c2nc3ccccc3s2)CC1 | 0% (inactive)
CCC1CCCCN1CCCNC(=O)CC1Oc2ccc(C)cc2NC1=O (stereo not given) | 0% (inactive)
CCCC(NC(=O)CNC(=O)C(C)(C)C)C(=O)O (stereo not drawn) (Piv-Gly-[ξNva]-OH) | 0% (inactive)

SMILES | inhibition
Clc1ccccc1CN1CCc2sccc2C1 | 0% (inactive)
CCC(C)NC(=O)c1cc(CC(C)C)on1 (stereo not given) | 2% (inactive)
COc1ccccc1-n1c(-c2cccnc2)n[nH]c1=S | 0% (inactive)
COc1ccc(Cn2nnnc2C(c2cccs2)N2CCOCC2)cc1 (stereo not given) | 3% (inactive)
CCOC(=O)c1c(C)c(C(=O)NCC2CCCO2)c(C)n1C (stereo not given) | 7% (inactive)
O=c1oc2ccccc2c(O)c1C=NCc1ccccn1 | 0% (inactive)
CCCn1c(SCC(=O)NC(C)(C)C)nnc1C(C)C | 3% (inactive)
O=C(CSc1nnc2ccccn12)NCCN1C(=O)CSC1=O | 0% (inactive)
CS(=O)(=O)N1CCc2cc(C(=O)N3CCCCC3)ccc21 | 2% (inactive)
CN(Cc1ccccc1)Cc1c[nH]c2ccccc12 | 0% (inactive)
CCCc1nnc2n1N=C(c1ccc(OC)c(OC)c1)CS2 | 0% (inactive)
O=C(O)Cc1cc(I)c(Oc2ccc(O)c(I)c2)c(I)c1 | 0% (inactive)
CCC(C)n1ncn(-c2ccc(N3CCN(c4ccc(OCC5COC(Cn6cncn6)(c6ccc(Cl)cc6Cl)O5)cc4)CC3)cc2)c1=O (stereo not given) | 8% (inactive)
O=C(NCC(=O)N(CCc1ccccc1)C(C(=O)NC1CCCC1)c1cccnc1)c1ccco1 (stereo not given) | 3% (inactive)
Cc1onc(-c2c(Cl)cccc2Cl)c1C(=O)NCCCN1CCOCC1 | 1% (inactive)
N#Cc1ccccc1Cn1c(=O)n(Cc2ccc(C(=O)NCc3ccco3)cc2)c(=O)c2sccc21 | 9% (inactive)
COc1ccc(OC)c(N(CC(=O)N2CCN(c3cc(Cl)ccc3C)CC2)S(C)(=O)=O)c1 | 2% (inactive)
O=C(CCN1C(=O)c2ccccc2C1=O)NCCN1CCOCC1 | 0% (inactive)
C[C@]12CC[C@@H]3c4ccc(OC(=O)c5ccccc5)cc4CC[C@H]3[C@@H]1CC[C@@H]2O | 0% (inactive)
O=C(CSc1ncc(-c2ccc(F)cc2)[nH]1)N1CCCCC1 | 0% (inactive)
